Source: PubChem BioAssay
Most compounds without a hit are left out; they make up all but 1.2% or so of the library.
GC-B act = human GC-B receptor activators, primary screen, HEK293 GC-B cells, cGMP TR-FRET, EC30 CNP. Atrial natriuretic peptide receptor 2 (Homo sapiens), P20594. 0% at EC30 CNP, 100% saturating CNP. activation, % at 10 µM. 0.11% of 370,000 active;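 active = activation at 10 µM reaching about 35% in either raw or pattern-adjusted values, limit read from the data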
Target sequence (P20594 whole entry, looked up): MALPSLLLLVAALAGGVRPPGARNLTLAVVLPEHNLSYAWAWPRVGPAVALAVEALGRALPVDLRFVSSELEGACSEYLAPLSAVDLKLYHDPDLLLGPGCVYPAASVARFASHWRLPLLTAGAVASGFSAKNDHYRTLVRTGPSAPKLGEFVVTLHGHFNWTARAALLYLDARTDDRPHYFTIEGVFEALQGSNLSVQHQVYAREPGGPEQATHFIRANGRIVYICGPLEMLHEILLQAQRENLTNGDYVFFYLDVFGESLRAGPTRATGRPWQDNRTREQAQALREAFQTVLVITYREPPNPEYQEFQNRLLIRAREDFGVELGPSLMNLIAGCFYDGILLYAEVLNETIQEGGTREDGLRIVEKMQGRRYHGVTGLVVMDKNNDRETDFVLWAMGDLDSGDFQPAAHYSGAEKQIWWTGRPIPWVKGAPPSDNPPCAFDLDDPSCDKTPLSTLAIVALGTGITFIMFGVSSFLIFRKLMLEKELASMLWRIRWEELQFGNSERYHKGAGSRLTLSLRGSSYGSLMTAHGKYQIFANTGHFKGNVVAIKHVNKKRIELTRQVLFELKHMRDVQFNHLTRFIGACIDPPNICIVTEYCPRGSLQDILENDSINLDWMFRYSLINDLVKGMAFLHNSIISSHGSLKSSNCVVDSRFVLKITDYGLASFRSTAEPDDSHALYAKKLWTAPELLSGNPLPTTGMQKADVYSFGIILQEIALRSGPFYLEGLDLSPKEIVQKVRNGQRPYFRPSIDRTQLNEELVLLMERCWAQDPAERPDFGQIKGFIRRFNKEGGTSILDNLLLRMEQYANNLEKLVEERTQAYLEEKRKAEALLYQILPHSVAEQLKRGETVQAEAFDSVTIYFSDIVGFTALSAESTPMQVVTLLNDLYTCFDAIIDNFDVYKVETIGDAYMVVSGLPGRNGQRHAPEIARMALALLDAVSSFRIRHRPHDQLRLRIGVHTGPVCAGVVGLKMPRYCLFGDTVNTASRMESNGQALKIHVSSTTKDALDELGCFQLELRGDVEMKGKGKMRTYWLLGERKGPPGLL
GC-A act = GC-A stimulated cGMP production enhancers – HEK293 GC-A cells, cGMP TR-FRET, EC30 ANP, primary screen; Atrial natriuretic peptide receptor 1 (Homo sapiens), P16066; 0% at EC30 ANP, 100% saturating ANP; activation, % at 10 µM; 0.14% of 370,000 active; AID 1671463, 2021; in the data active = activation above about 40%
TLR4-MyD88 BLA = inhibitors of TLR4-MyD88 association in cells, primary screen, cell-based, HeLa CL3-4, BLA complementation, FRET ratio; HeLa CL3-4 TLR4/MyD88 BLA complementation; inhibition, % at 8.4 µM; Toll-like receptor 4 (Homo sapiens) + Myeloid differentiation primary response protein …; 0.18% of 200,000 active; in the data active = inhibition above about 25%;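 note: 0% = vehicle and 100% = reference inhibitor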
TLR9-MyD88 inh = inhibitors of TLR9-MyD88 association in cells, primary screen, cell-based, CHO, BLA complementation, fluorescence | CCF4 FRET ratio | inhibition, % at 4.98 µM | 0.21% of 340,000 active | AID 504734, 2011 | Toll-like receptor 9 (Homo sapiens) + Myeloid differentiation primary response protein …;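 active = inhibition above the mean over all tested compounds plus 3 SD, cut at about 21% in these data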;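 note: 0% = DMSO only wells and 100% = clavulanate BLA inhibitor control wells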
Neddyl block = inhibitors of cullin neddylation, primary screen, biochemical, TR-FRET, uHTS, NAE and Ubc12 | inhibition, % at 25 µM | 0.58% of 360,000 active; in the data active = inhibition above about 36%
NOD2 RIPK2 PPI = NOD2-RIPK2 binding disruptors in cells, primary screen, fluorescence, CHO cells, BLA complementation. inhibition, % at 4.98 µM. Receptor-interacting serine/threonine-protein kinase 2 (Homo sapiens), O43353. 0.38% of 360,000 active. CCF4 ratio. AID 624267, 2012; in the data active = inhibition above about 21%;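 note: 0% = vehicle only and 100% = reference blocker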
NOD2 RIPK2 conf = NOD2-RIPK2 binding disruptors, retest, confirmation, fluorescence, CHO cells, BLA complementation, triplicate; shares compounds with NOD2 RIPK2 PPI; CCF4 FRET; inhibition, % at 4.98 µM; AID 624370, 2012; 70% of 1,200 active;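 active = mean inhibition across replicates above a set limit taken from the earlier primary screen, cut at about 21% in these data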;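 note: 0% = DMSO-only wells and the high end = clavulanate BLA-blocked wells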
NOD2 BLA counter = NOD2-RIPK2 counterscreen BLA reporter activity. CHO BLA reporter, CCF4 FRET ratio. 57% of 1,200 active. shares compounds with NOD2 RIPK2 PPI. inhibition, % at 4.98 µM. AID 624371;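 active = mean inhibition above the low-control mean inhibition plus three low-control SD, cut at about 11% in these data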;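 note: 0% = DMSO only wells and 100% = clavulanate high control wells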
* = called active by the depositor.

For COc1ccc(-c2cc(C(=O)N3CCCCCC3)c3ccccc3n2)cc1OC the results were GC-B act 2.0, GC-A act 4.6, TLR9-MyD88 inh -4.7 and NOD2 RIPK2 PPI -8.8.
Screening NC(=O)c1ccsc1NC(=O)CSc1nncs1 returned GC-B act 2.1, GC-A act -1.2, TLR9-MyD88 inh -0.6, Neddyl block 7.0 and NOD2 RIPK2 PPI 7.7.
`C=CCNC1=C(Cl)C(=O)N(c2cccc(Cl)c2Cl)C1=O` gave GC-B act 4.2, GC-A act 2.5, TLR4-MyD88 BLA 6.5, TLR9-MyD88 inh 5.7, Neddyl block 19.3, NOD2 RIPK2 PPI 21.6*, NOD2 RIPK2 conf 8.0 and NOD2 BLA counter 8.0.
COC(=O)C1CN(Cc2ccccc2)CCS(=O)(=O)N1Cc1cn(Cc2ccccc2)nn1 (configuration not stated) was read as GC-B act -1.0 and GC-A act 2.1.
Cc1cccc(NC(=O)c2cccc(S(=O)(=O)N(C)C3CCCCC3)c2)n1 was read as GC-B act 8.3, GC-A act 1.8, TLR9-MyD88 inh -4.8, Neddyl block 4.7, NOD2 RIPK2 PPI 21.0*, NOD2 RIPK2 conf 0.8 and NOD2 BLA counter -1.9.
Cc1cccn2c(=O)c(C=Nc3ccc(Cl)cc3)c(NCCO)nc12 was read as GC-B act 1.7, GC-A act 3.5, TLR4-MyD88 BLA -10.8, TLR9-MyD88 inh -6.6, Neddyl block 34.5 and NOD2 RIPK2 PPI 3.7.
For CCOC(=O)C1(C)CCCN1C(=O)c1ccc(C(F)(F)F)nc1C (configuration not stated) the results were GC-B act 6.3, GC-A act 3.9, Neddyl block 0.1 and NOD2 RIPK2 PPI 2.9.
Cc1cc(S(=O)(=O)c2ccc(Cl)cc2)nc(S(=O)(=O)c2ccc(Cl)cc2)c1C#N was read as GC-B act 25.4, GC-A act 9.8, TLR9-MyD88 inh 16.0, Neddyl block -306.1, NOD2 RIPK2 PPI 50.4*, NOD2 RIPK2 conf 68.3* and NOD2 BLA counter 17.9*.
For CN(C)CCC(=O)N1C/C(=C/c2ccccc2)C(=O)/C(=C\c2ccccc2)C1 the results were GC-B act -3.4, GC-A act 14.3, TLR9-MyD88 inh 3.4, Neddyl block 8.2, NOD2 RIPK2 PPI 61.2*, NOD2 RIPK2 conf 54.9* and NOD2 BLA counter -1.0.
For CC(C)(C)OC(=O)n1cccc1/C=C1\c2ccccc2C(=O)N1c1ccccc1 the results were TLR9-MyD88 inh -2.4, Neddyl block 42.5*, NOD2 RIPK2 PPI 40.7*, NOD2 RIPK2 conf 5.8 and NOD2 BLA counter 5.4.
Screening O=C(OC12CCCN(C1)/C(=C/c1cccc(Cl)c1)C2)c1cccc(F)c1 (configuration not stated) returned GC-B act -3.6 and GC-A act -0.8.
`N#Cc1c2ccc(O)cc2n2ccccc12` gave GC-B act -8.0, GC-A act -13.3, TLR4-MyD88 BLA 3.9, TLR9-MyD88 inh 13.4, NOD2 RIPK2 PPI 22.4*, NOD2 RIPK2 conf 21.0* and NOD2 BLA counter 26.0*.
`CCCCCCCCNC(=O)C1CSCCS(=O)(=O)N1Cc1ccc(OC)cc1` (configuration not stated) gave GC-B act 4.6 and GC-A act -1.0.
For O=c1oc2cc(O)ccc2cc1-c1nc2ccccc2o1 the results were GC-B act -2.2, GC-A act -4.3, Neddyl block -32.6, NOD2 RIPK2 PPI 56.9*, NOD2 RIPK2 conf 54.2* and NOD2 BLA counter 68.5*.
For Cc1cc(=O)oc2c(CN3CCN(C)CC3)c(O)c(Cl)cc12 the results were GC-B act -4.4, GC-A act 4.9, TLR4-MyD88 BLA 7.3, TLR9-MyD88 inh -2.9 and NOD2 RIPK2 PPI -14.9.
CCC(C)NC(=O)c1c(N)n(/N=C/c2cccnc2)c2nc3ccccc3nc12 (configuration not stated) was read as GC-B act -7.5, GC-A act -6.4, TLR4-MyD88 BLA -20.2, TLR9-MyD88 inh -3.4 and NOD2 RIPK2 PPI -9.2.
Screening Nc1nc(-c2ccccc2)c(-c2ccccc2)n1N returned GC-B act -1.2, GC-A act 4.5, TLR9-MyD88 inh 5.3, Neddyl block 26.5 and NOD2 RIPK2 PPI -0.5.
For Cn1c(=O)c2c(ncn2Cc2ccccc2)n(C)c1=O the results were GC-B act 2.5, GC-A act -0.7, TLR4-MyD88 BLA 4.8, TLR9-MyD88 inh -0.2, Neddyl block 0.6 and NOD2 RIPK2 PPI 3.5.
Screening CCO[C@H]1OC(C(=O)N2CCN(Cc3ccc4c(c3)OCO4)CC2)=C[C@@H](c2csc3ccccc23)[C@@H]1CCCO returned GC-B act -5.1, GC-A act -2.5, TLR4-MyD88 BLA -5.9, TLR9-MyD88 inh -12.7, Neddyl block -20.8, NOD2 RIPK2 PPI 22.5*, NOD2 RIPK2 conf 11.8 and NOD2 BLA counter -1.3.
`Cc1cc(=O)[nH]c(SCC(=O)Nc2cccc(Cl)c2F)n1` gave GC-B act -2.0 and GC-A act -0.1.
`O=C(NCc1ccc(F)c(F)c1)C1CCCN(c2nc3ccccc3o2)C1` (configuration not stated) gave GC-B act 10.9 and GC-A act -3.5.
For Cc1ccc(CC(NC(=O)c2ccccc2)C(=O)NC(CC(C)C)C(=O)O)cc1 (configuration not stated) the results were GC-B act 2.4, GC-A act 4.4, TLR4-MyD88 BLA 11.2, TLR9-MyD88 inh 10.6, Neddyl block 1.6, NOD2 RIPK2 PPI 58.8*, NOD2 RIPK2 conf -2.0 and NOD2 BLA counter 1.3.
`O=C(C(Br)=Cc1ccccc1)c1ccccc1` gave GC-B act 5.5, GC-A act 7.5, TLR9-MyD88 inh 2.6, Neddyl block -2.8, NOD2 RIPK2 PPI 32.6*, NOD2 RIPK2 conf 64.7* and NOD2 BLA counter 22.2*.
`COc1ccc(Nc2nc3cc(C)ccc3cc2C#N)cc1` gave GC-B act -2.0, GC-A act 2.0, TLR9-MyD88 inh 3.9, Neddyl block -164.1, NOD2 RIPK2 PPI 21.2*, NOD2 RIPK2 conf 5.6 and NOD2 BLA counter 16.8*.
Screening CCCCN(C)CC(O)Cn1cc(/C=C/C(=O)c2ccc(C)cc2)c2ccccc21 (configuration not stated) returned GC-B act 1.6, GC-A act -12.9, TLR9-MyD88 inh 14.1, Neddyl block 6.5, NOD2 RIPK2 PPI 31.8*, NOD2 RIPK2 conf 43.9* and NOD2 BLA counter 41.3*.
